# Source: PubChem BioAssay (several laboratories)
# This is a sample that favours compounds with a hit; in the whole collection about 22% have one here.
# CYP2C19 inhib = inhibitors of human CYP2C19; CYP2C19 Supersomes, luciferin-H EGE luminescence, 30 min; AID 778; inhibition, % at 5 µM; P33261; hit rate 21% among 96,000;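 active = CYP2C19 inhibition above a set limit at 5 µM in the primary screen, cut at about 50% in these data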;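 note: plate controls were negative control wells for no effect and 2.5 mM tranylcypromine positive control for full effect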
# Measles CPE = protection of cells from measles virus; Measles virus-infected cells, CPE protection, absorbance; protection (pct of control), % at 4 µM; hit rate 1.5% among 140,000; in the data active = protection mostly above about 24%, no sharp cut-off; inactive = mostly below about 26%
# CYP2C9 inhib = blocks human cytochrome P450 2C9. P11712. CYP2C9 Supersomes, luciferin-H conversion, luminescence. inhibition, % at 5 µM. hit rate 20% among 96,000;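 active = blocking of liver enzyme CYP2C9 beyond about 50% at 5 µM, limit read from the data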
# CYP2C19 act = activators of human cytochrome P450 2C19. P33261. recombinant CYP2C19, luciferin-H EGE luminescence; stronger effect = higher value; 0 = fully inhibited enzyme, 1 = untreated enzyme. activation factor at 5 µM. 96,000 tested, under 10 active. AID 1025;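 active = activation factor of at least 2 at 5 µM in the primary screen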;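 note: 0 = wells with 2.5 mM tranylcypromine and 1 = vehicle-only wells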
# CYP2C9 act = increases human cytochrome P450 2C9 activity. activation factor at 5 µM. AID 1024. hit rate 1.4% among 96,000. P11712. recombinant CYP2C9, luciferin-H conversion, luminescence; stronger effect = higher value; factor 1 = untreated enzyme, 0 = blocked;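 active = activation factor of 2 or more for CYP2C9 at a 5 µM dose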;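 note: 0 = sulfaphenazole-blocked wells and 1 = vehicle-only wells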
# An asterisk follows results filed as active; / = not tested or not shown.
SMILES,CYP2C19 inhib,Measles CPE,CYP2C9 inhib,CYP2C19 act,CYP2C9 act
C/C(Cn1cnc([N+](=O)[O-])n1)=N\NC(=O)c1cccc(F)c1,/,12,/,/,/
COC(=O)c1ccc(CSc2nc3c(cnn3-c3ccc(C)c(C)c3)c(=O)[nH]2)o1,/,30*,/,/,/
COc1ccc(OC)c(N/C(=N\c2nc(C)cc(C)n2)NC(=O)c2ccco2)c1,18,/,56*,0.8,0.4
Cn1c(=O)cc(SCC(=O)N2CCCC2)c2ccc(Cl)cc21,30,7,-4,0.7,1
COc1ccc(NC(=O)CS(=O)CC(=O)NC2CCCc3ccccc32)cc1 (stereo not drawn),-2,2,4,1,1
O/N=C/c1ccccc1OCc1ccc(Cl)cc1,52*,15,69*,0.5,0.3
O=C(Nn1cnnc1)c1cc2cc(Br)ccc2oc1=O,54*,10,38,0.5,0.6
O=C(NCCN1C(=O)C2C3C=CC(C3)C2C1=O)NCc1ccccc1 (stereo not drawn),12,20,11,0.9,0.9
COc1ccc(N(CC(=O)NC2CCCC2)S(=O)(=O)c2c(C)[nH]c(=O)[nH]c2=O)cc1,5,5,43,0.9,0.6
C=CCn1c(SCC(=O)Nc2ccc(C(=O)OCC)cc2)nnc1-c1cccs1,-8,4,5,1.1,0.9
O=C(C1CCN(C2CC(=O)N(Cc3ccccc3)C2=O)CC1)N1CCCCCC1 (stereo not drawn),-5,6,0,1,1
CCOc1cc(CNn2cn[nH]c2=S)cc(Cl)c1OCc1ccccc1F,/,22,/,/,/
Nc1nc(SCc2nnc(SCC(=O)O)n2-c2ccccc2)nc2sc3c(c12)CCCC3,-15,4,15,1.2,0.8
Cc1ccccc1NC(=O)c1csc2c1CCCC2,20,23,-6,0.8,1.1
COC(=O)c1ccc(Sc2nnnn2-c2ccccc2)c([N+](=O)[O-])c1,66*,9,-7,0.3,1.1
COc1ccc(-c2noc(CCC(=O)N3CCN(c4cccc(C(F)(F)F)c4)CC3)n2)cc1,70*,1,83*,0.3,0.2
O=C(COc1cc(O)c2c(=O)cc(-c3ccccc3)oc2c1)c1ccccc1,32,4,59*,0.7,0.4
CCOc1ccc(CCNC(=O)C2CCCN(S(=O)(=O)c3c(C)n[nH]c3C)C2)cc1OCC (stereo not drawn),29,1,40,0.7,0.6
c1ccc(CSCc2cn3ccsc3n2)cc1,7,20,4,0.9,1
CCc1cccc2c(C(=O)CSc3nncn3-c3ccccc3OC)c[nH]c12,/,9,/,/,/
O=c1[nH]c(CN2CCN(c3ccccc3)CC2)nc2scc(-c3ccccc3)c12,/,4,/,/,/
CCOC(=O)Cc1csc(NC(=O)CCNS(=O)(=O)c2ccc3c(c2)CCC(=O)N3)n1,8,17,56*,0.9,0.4
CCOc1ccc(-n2ccnc2SCC(=O)N2CCCc3ccccc32)cc1,/,6,/,/,/
CCOC(=O)c1c(-c2ccc(OC)cc2)csc1NC(=O)CNCc1ccco1,53*,8,70*,0.5,0.3
COc1ccc(CN(C(=O)c2ccco2)c2ccc(C)cc2)cc1OC,65*,11,63*,0.3,0.4
SMILES,CYP2C19 inhib,Measles CPE,CYP2C9 inhib,CYP2C19 act,CYP2C9 act
O=C(CNC(=O)c1ccc(N2C(=O)c3ccccc3C2=O)cc1)OCC(=O)c1ccccc1,/,5,/,/,/
CC(=O)c1c(C)[nH]c(C(=O)CSc2nnc(-c3ccco3)n2Cc2ccccc2)c1C,73*,15,70*,0.3,0.3
CN(C)S(=O)(=O)N(CC(=O)Nc1cccc(F)c1)c1ccccc1,43,5,57*,0.6,0.4
COc1ccc(CSc2nnc(C)n2N)cc1Br,38,10,-1,0.6,1
Cc1cc(NC(=O)c2nn(C)c(C)c2[N+](=O)[O-])no1,-2,8,-2,1,1
COc1ccccc1NC(=O)CSc1nnc(-c2ccncc2)n1CC1CCCO1 (stereo not drawn),2,15,10,1,0.9
Cc1ccc(S(=O)(=O)Nc2ccc(NC(=O)CN3CCCCC3)cc2)cc1,3,4,72*,1,0.3
COc1ccccc1-c1cc(C(=O)N2CCN(c3ccc(F)cc3)CC2)no1,2,7,-41,1,1.4
CCOC(=O)c1ccc(N2CSC3=C(C#N)C(c4ccc(OC)cc4OC)CC(=O)N3C2)cc1 (stereo not drawn),52*,1,91*,0.5,0.1
CC1CCN(S(=O)(=O)c2ccc(NC(=O)Cn3nnc(-c4ccccc4)n3)cc2)CC1,43,3,76*,0.6,0.2
COc1cccc(C2=CC(c3ccccc3)n3ncnc3N2)c1 (stereo not drawn),55*,18,55*,0.5,0.4
CCOC(=O)c1ccccc1NC(=O)COC,6,15,12,0.9,0.9
COc1cccc(C(=O)OCCN(C)C(C)(C)C)c1,6,0,-8,0.9,1.1
Cc1cc(C)c(S(=O)(=O)c2ccccc2)c(Cl)n1,69*,11,-222,0.3,3.2*
